# EZH2 inh: blocks human EZH2/PRC2 H3K27 methylation; DELFIA TRF, 1 h; Q15910; inhibition, % at 12.5 µM; hit rate 0.35% among 57,000;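 active means mean inhibition of replicates at least 50% and every single replicate also reaching 50%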;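 further: dimethyl H3K27 on biotinylated H3 21-44 peptide detected by antibody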
# Target sequence (Q15910 whole entry, looked up): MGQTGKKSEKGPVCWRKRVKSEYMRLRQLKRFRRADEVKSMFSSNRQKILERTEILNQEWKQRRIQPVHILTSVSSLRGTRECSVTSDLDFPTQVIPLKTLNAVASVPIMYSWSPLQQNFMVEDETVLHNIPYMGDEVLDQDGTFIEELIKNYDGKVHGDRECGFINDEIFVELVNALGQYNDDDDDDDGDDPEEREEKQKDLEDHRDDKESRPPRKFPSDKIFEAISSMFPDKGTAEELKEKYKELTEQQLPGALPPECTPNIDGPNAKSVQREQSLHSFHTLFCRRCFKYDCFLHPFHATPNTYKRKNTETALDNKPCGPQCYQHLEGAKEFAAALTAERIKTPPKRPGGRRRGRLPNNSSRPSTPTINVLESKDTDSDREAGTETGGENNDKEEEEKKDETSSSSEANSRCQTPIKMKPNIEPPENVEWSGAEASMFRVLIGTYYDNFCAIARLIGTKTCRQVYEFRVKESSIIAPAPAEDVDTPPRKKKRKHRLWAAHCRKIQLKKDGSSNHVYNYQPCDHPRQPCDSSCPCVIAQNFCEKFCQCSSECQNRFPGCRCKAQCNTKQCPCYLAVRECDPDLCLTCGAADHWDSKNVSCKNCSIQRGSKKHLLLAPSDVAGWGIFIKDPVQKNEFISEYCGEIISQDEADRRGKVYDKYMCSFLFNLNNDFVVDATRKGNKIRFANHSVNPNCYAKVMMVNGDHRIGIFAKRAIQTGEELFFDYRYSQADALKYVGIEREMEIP
# Hits are given with their value; n = inactive. The full list was thinned out, with hits kept by preference.
SMILES,EZH2 inh
CCc1ccccc1NC(=O)Cn1nc([N+](=O)[O-])cc1C,n
C[C@H](CO)N1C[C@H](C)[C@@H](CN(C)C(=O)C2CCC2)Oc2cc(C3=CCCC3)ccc2S1(=O)=O,n
COCC#Cc1cnc2c(c1)C(=O)N([C@H](C)CO)C[C@H](C)[C@@H](CN(C)C(=O)C1CCC1)O2,n
COC(=O)c1c(NC(=O)CSc2ncnc3sc(C)c(C)c23)sc(C)c1C,n
Cc1cc(Cl)c(S(=O)(=O)Nc2cccc(C(F)(F)F)c2)cc1OCC(N)=O,n
CC1OC(OCC2OC(Oc3c(-c4ccc(O)c(O)c4)oc4cc(O)cc(O)c4c3=O)C(O)C(O)C2O)C(O)C(O)C1O (stereo unspecified),n
C[C@@H]1CN([C@H](C)CO)S(=O)(=O)c2ccc(C3=CCCC3)cc2O[C@@H]1CN(C)C(=O)CC1CC1,n
CN(C)CC(=O)Nc1ccc2c(c1)[C@@H]1C[C@@H](CC(=O)NC3CCCCC3)O[C@H](CO)[C@@H]1O2,n
C=CCN1Cc2ccccc2[C@H]2OC(c3ccc(OCCCO)cc3)=N[C@@]2(Cc2ccccc2)C1=O,n
O=C(C[C@@H]1C[C@H]2c3cc(NC(=O)c4cccnc4)ccc3O[C@H]2[C@@H](CO)O1)NCc1ccccc1F,n
COc1ccc(/C=N/NC(=O)c2ccccc2O)cc1Br,n
O=c1c(O)c(-c2ccccc2)oc2cc(O)cc(O)c12,n
N#C/C(=C/c1ccc(O)c(O)c1)C(=O)Nc1ccccc1,n
COC(=O)C(CC#Cc1ccc2c(c1)[C@]1(C(=O)N2)[C@H](C(=O)N2CCCCCCC2)[C@H]2C(=O)O[C@H](c3ccccc3)[C@H](c3ccccc3)N2[C@@H]1c1ccccc1OCCO)C(=O)OC,n
CC(C)(C)[S@@](=O)N1Cc2cc(C(=O)NCc3ccncc3)nc(-c3cccc(-c4ccc(C#N)cc4)c3)c2[C@H]1CCO,n
CS(=O)(=O)N(CC(=O)Nc1ccc(Cl)c(Cl)c1)c1ccc(I)cc1,n
Cc1cc2oc(=O)cc(CN(C)Cc3ccccc3)c2cc1C(C)C,50
COc1cccc(-c2cnc3c(c2)C(=O)N([C@H](C)CO)C[C@@H](C)[C@@H](CN(C)Cc2ccc(F)cc2)O3)c1,n
CC(C)CC#Cc1ccc2c(c1)O[C@@H](CN(C)Cc1ccc(F)cc1)[C@H](C)CN([C@H](C)CO)S2(=O)=O,n
OC[C@H]1O[C@@H](OC(CCCCc2ccc(O)cc2)CCc2ccc(O)cc2)[C@H](O)[C@@H](O)[C@@H]1O (stereo partly specified),73
CC(C)(Sc1ccc(CCN(CCCCC2CCCCC2)C(=O)NC2CCCCC2)cc1)C(=O)O,85.7
O=C(Cn1cnc2ccccc2c1=O)Nc1cc(Cl)c(Cl)cc1Cl,n
COCC#Cc1cnc2c(c1)C(=O)N([C@@H](C)CO)C[C@H](C)[C@H](CN(C)Cc1ccc3c(c1)OCO3)O2,n
N#C/C(=C\c1ccc(O)c(O)c1)C(=O)c1ccc(O)c(O)c1,94
COc1cccc(C#Cc2cnc3c(c2)C(=O)N([C@H](C)CO)C[C@@H](C)[C@H](CN(C)C(=O)C2CCCCC2)O3)c1,95
SMILES,EZH2 inh
CC(C)NC(=O)Nc1cccc2c1O[C@@H](CN(C)C(=O)NC1CCCCC1)[C@@H](C)CN([C@@H](C)CO)C2=O,n
COc1ccc(C(=O)CC2(O)C(=O)N(Cc3ccc(C)cc3)c3ccc(Cl)cc32)cc1[N+](=O)[O-] (stereo unspecified),n
O=C(OC1C(c2c(O)cc(O)c(C(=O)c3ccc(O)cc3)c2O)OC(CO)C(O)C1O)c1cc(O)c(O)c(O)c1 (stereo unspecified),56
COc1ccc(C)cc1S(=O)(=O)N1CCC(C(=O)Nc2cc([N+](=O)[O-])ccc2C)CC1,n
CC(=O)c1ccc(O[C@@H]2O[C@H](CO)[C@@H](O)[C@H](O)[C@H]2O)c(/C=C/C(C)(C)O)c1,n
CO[C@@H](CN(C)S(=O)(=O)c1ccc(C)cc1)[C@@H](C)CN(Cc1ccccc1Cl)[C@H](C)CO,51.1
COc1ccc(C(C)=O)c(O)c1,n
COc1ccc(C2Oc3c(OC)cc(/C=C/COC4OC(CO)C(O)C(O)C4O)cc3C2CO)cc1OC (stereo unspecified),n
COc1ccc([Si](C)(C)[C@@H]2[C@@H](CC(=O)N3Cc4ccccc4C[C@H]3CO)O[C@]3(C(=O)N(C)c4c(Br)cc(C)cc43)[C@H]2C)cc1,n
CC(C)(C)[S@@](=O)N1Cc2cc(C(=O)NCCc3ccncc3)nc(-c3cccc(-c4ccc(C#N)cc4)c3)c2[C@H]1CCO,50
Cc1cc(Oc2ccccc2)nc(SCC(N)=O)n1,n
COc1cc(C2c3c(cc(OC)c(O)c3OC)CC(CO)C2COC2OC(CO)C(O)C(O)C2O)cc(OC)c1O (stereo unspecified),101
O=c1c(OC2OC(CO)C(O)C(O)C2OC2OC(CO)C(O)C(O)C2O)c(-c2ccc(O)cc2)oc2cc(O)cc(O)c12 (stereo unspecified),87
C[C@@H]1O[C@@H](Oc2cc(O)c3c(=O)c(O[C@@H]4O[C@@H](C)[C@H](O)[C@@H](O[C@@H]5OC[C@@H](O)[C@H](O)[C@H]5O)[C@H]4O[C@@H]4O[C@H](CO)[C@@H](O)[C@H](O)[C@H]4O)c(-c4ccc(O)cc4)oc3c2)[C@H](O)[C@H](O)[C@H]1O,n
CO[C@H](CN(C)S(=O)(=O)c1ccc(C)cc1)[C@H](C)CN(Cc1ccccc1Cl)[C@@H](C)CO,n
N#Cc1c(C(F)(F)F)cc(-c2cccs2)nc1SCC(=O)Nc1c(F)cccc1F,n
COc1ccc(NC(=S)NCc2cn(-c3ccccc3)nc2-c2ccccc2)cc1OC,n
COc1ccc(-c2nc(SCC(=O)Nc3ccc(Br)c(Cl)c3)n[nH]2)cc1,56.8
O=C(NO)c1cccc(C(=O)N/N=C/c2ccc(O)c(O)c2)c1,94.4
[N-]=[N+]=Nc1ccc(C[C@H]2C(=O)O[C@@H](Cc3ccccc3)[C@H]3C=C(/C=C/C4CC4)CN32)cc1,n
COc1ccccc1-c1cn(CC[C@@H]2CC[C@H](NS(=O)(=O)c3ccccc3C)[C@@H](CO)O2)nn1,n
O=C(Nc1cccc2ccccc12)OCCn1ncc2ccccc2c1=O,n
O=C1O[C@H](c2ccccc2)[C@H](c2ccccc2)N2[C@H]1[C@@H](C(=O)O)[C@]1(C(=O)Nc3ccc(C#CCCO)cc31)[C@H]2c1ccccc1OCCO,n
C[C@H](CO)N1C[C@H](C)[C@@H](CN(C)C(=O)Cc2ccncc2)Oc2ncc(C#C[C@@H](C)O)cc2C1=O,n
OCCCNc1nc(-c2ccccc2Cl)c2cc(Br)ccc2n1,n
SMILES,EZH2 inh
COc1ccc(NC(=O)CN2C(=O)c3cccc4cccc2c34)cc1OC,n
COc1ccc(CN(C)C[C@H]2Oc3ccc(NC(=O)Cn4cnnn4)cc3C(=O)N([C@@H](C)CO)C[C@H]2C)cc1,n
COc1cc(O)cc2c1C(=O)OC(C)C2 (stereo unspecified),n
CCCCOC(=O)c1ccc(N)cc1,n
CCn1c(SCC(=O)c2cccc([N+](=O)[O-])c2)nnc1-c1ccc(Cl)cc1,n
O=C(NO)c1ccc(C(=O)N/N=C/c2ccc(-c3ccccc3)c(F)c2)cc1,n
C[C@H](CO)N1C[C@H](C)[C@H](CN(C)Cc2ccccc2)Oc2cc(C3=CCCCC3)ccc2S1(=O)=O,n
CC(C)(C)OC(=O)N1CCC[C@H]1/C=N/NC(=O)CCCCCCC(=O)O,n
CC(O)CCCc1cc(O)cc(O[C@@H]2O[C@H](CO)[C@@H](O)[C@H](O)[C@H]2O)c1 (stereo partly specified),n
COc1ccc(/C=N/NC(=O)c2ccc(C(=O)NO)cc2)c(OC)c1,n
CC(C)CC#Cc1cnc2c(c1)C(=O)N([C@@H](C)CO)C[C@H](C)[C@@H](CN(C)Cc1cncnc1)O2,n
Cc1noc(C)c1NC(=O)Nc1ccc2c(c1)C(=O)N([C@H](C)CO)C[C@H](C)[C@H](CN(C)Cc1ccc3c(c1)OCO3)O2,n
COc1cc(Br)c(/C=N/NC(=O)c2ccccc2O)cc1OC,67.1
COc1cccc2cc(C(=O)C3C(=O)C(=O)N(CCN4CCOCC4)C3c3cccc(Cl)c3)oc12 (stereo unspecified),n

# Bioassay records as filed in PubChem.
